AmpC detergent – inhibitors of E. coli AmpC beta-lactamase with detergent | P00811 | AmpC hydrolysis of nitrocefin, absorbance 480 nm, 0.01% Triton | Potency, µM (top dose mostly 114 µM), most hits filed as inhibitors | 0.041% of 370,000 active; note: nearly all actives have a fitted effect of over 25% in size
Target sequence (P00811 whole entry, looked up): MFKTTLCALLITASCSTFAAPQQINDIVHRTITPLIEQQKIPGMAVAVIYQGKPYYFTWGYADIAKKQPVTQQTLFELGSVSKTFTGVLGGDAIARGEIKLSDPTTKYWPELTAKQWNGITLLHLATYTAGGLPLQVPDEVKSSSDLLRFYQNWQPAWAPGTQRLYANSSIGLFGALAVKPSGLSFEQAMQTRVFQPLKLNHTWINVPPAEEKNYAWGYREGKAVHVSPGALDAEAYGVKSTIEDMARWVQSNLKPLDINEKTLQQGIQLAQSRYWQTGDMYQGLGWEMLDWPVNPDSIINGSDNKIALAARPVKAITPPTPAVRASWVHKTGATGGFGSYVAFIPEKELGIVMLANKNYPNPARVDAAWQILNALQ
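20 mM phosphate pH 7.0 + 0.01% (detergent screen) or 0.0001% Triton X-100; 5.3 nM AmpC reagent; cpd preinc 15 min RT; nitrocefin (800 uM stock) to start; A480 q20 s × 4 min; Activity was normalised to no-enzyme and no-compound control wells.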
Sm TGR block – blocks Schistosoma mansoni thioredoxin glutathione reductase. Q962Y6. purified TGR, DTNB reduction, TNB absorbance 405 nm. Potency, µM (series often up to 114 µM), actives largely listed as inhibitors. 3% of 360,000 active; note: nearly all actives have a fitted effect of over 60% in size
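Kinetic colorimetric format: TGR-catalysed, NADPH-driven DTNB reduction monitored via TNB absorbance. Enzyme dispensed at 20 nM; compound exposure 15 min at room temperature before reaction start.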
AmpC no deterg – blocks E. coli AmpC beta-lactamase in detergent-free assay | P00811 | AmpC nitrocefin hydrolysis, absorbance 480 nm, 0.0001% Triton | Potency, µM (titrated, usually from 57.1 µM), hits mostly inhibitors | 0.52% of 330,000 active | AID 485341; note: nearly all actives have a fitted effect of over 20% in size
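AmpC (5.3 nM in the dispensed reagent) in 20 mM phosphate pH 7.0 with 0.01% (detergent screen) or 0.0001% Triton X-100 was preincubated with compounds for 15 min at room temperature. Nitrocefin was then added from an 800 uM solution, and hydrolysis was followed at 480 nm.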
Large screens that a line does not name were inactive. Shown are actives, neighbours in structure and some others; about 3.3% of the full set was active somewhere. Calls come from the whole dose curve; as a rule, active = well fitted curve in the direction sought with a large enough effect; inconclusive = small, poorly fitted or top-dose-only effect, or another doubt; inactive = no such curve, though single readings can be large; an effect the other way counts as inactive or inconclusive.

Cc1ccc(C2C=C(c3ccc4c(c3)OCO4)Nc3ncnn32)cc1 (stereo not given)	Sm TGR block inconclusive
Cc1cccc(OCC(=O)NCCCNC(=O)c2cnccn2)c1	none
CN(C)C(=O)c1ccc(NC(=O)c2cc(-c3ccco3)nc3ccccc23)cc1	none
CCCc1nc2c(sc3nc4c(cc32)COC(C)(C)C4)c(=O)n1CCN(C)C	none
CSc1oc(-c2ccc(F)cc2)nc1S(=O)(=O)c1ccc(F)cc1	none
NC1=NC(=O)C(CC(=O)c2ccc(Cl)cc2)S1 (stereo not given)	Sm TGR block 20µM
CC(C)CN1CCC(=O)N(CCSc2ccc(Br)cc2)CC1	none
COc1ccc(S(=O)(=O)n2nc(OC(=O)c3ccco3)cc2N)cc1	Sm TGR block 22.4µM
O=C(COc1ccc(/C=C\[N+](=O)[O-])cc1)N1CCOCC1	AmpC detergent inconclusive, Sm TGR block 22.4µM
Fc1ccc(-n2ncc3c(NC4CCCCCC4)ncnc32)cc1	none (no result: AmpC no deterg)
CN(C)c1cc(Cl)c2nonc2c1N	Sm TGR block 50µM, AmpC no deterg inconclusive
Cc1nn(-c2ccccc2)c(Cl)c1CN(C(=O)CCl)c1ccc(Cl)cc1	AmpC detergent inconclusive, Sm TGR block 2µM
Cc1ccc(S(=O)(=O)Nc2ccc(O)c3ccccc23)c(C)c1	Sm TGR block 8.9µM, AmpC no deterg inconclusive
Cc1[nH]n(-c2nc(-c3ccccc3)cc(=O)[nH]2)c(=O)c1CCO	none
Oc1ccc(F)c2cccnc12	none
Cc1ccc(NC(=O)/C=C\C(=O)N(c2ccc(C(C)C)cc2)C(C(=O)NCc2ccco2)c2ccc(F)cc2)cc1 (stereo not given)	none (no result: AmpC no deterg)
CCCCOC(=O)Nc1ccc(N(C)C)cc1	none
c1ccc(N2CCN(c3nc4ccccc4n4cnnc34)CC2)cc1	none
NS(=O)(=O)c1ccc(NC(=O)COC(=O)COc2ccccc2)cc1	none
Cc1cccc(-n2nnc(-c3nc(-c4ccccc4)no3)c2N)c1C	none (no result: AmpC no deterg)
O=c1c(-c2ccccc2)c1-c1ccccc1	Sm TGR block 3.5µM
CC1(C)Cc2c(C#N)c(NC3CCCCC3)nc(-c3ccco3)c2CO1	Sm TGR block 1.8µM
CCOC(=O)c1c(-c2ccc(C)o2)csc1NC(=O)CSc1nnc(C)s1	Sm TGR block inconclusive
COc1ccc2c(c1)CC1(CN2C)C(=O)NC(=O)N(c2ccc(F)cc2)C1=O (stereo not given)	Sm TGR block inconclusive
CCOC(=O)c1c(-c2ccc(C)o2)csc1NC(=S)NC(=O)c1cccs1	none
CC(=O)Nc1cccc(NC(=O)Cn2cnc3c2c(=O)n(C)c(=O)n3C)c1	none (no result: AmpC no deterg)
COc1cc(CN2CCCC(C(=O)c3ccc4c5c(cccc35)CC4)C2)cc(OC)c1O (stereo not given)	Sm TGR block 14µM
NNC(=O)CCCNc1ncc(C(F)(F)F)cc1Cl	none
Cc1cccc(NC(=O)c2ccc3[nH]c(=O)c(=O)[nH]c3c2)n1	none
CSc1nnc(-c2ccccc2)o1	none
O=C(CCCc1ccccc1)NCCS(=O)(=O)N1CCN(c2ccc(F)cc2)CC1	Sm TGR block inconclusive
CCOC(=O)c1cc(S(=O)(=O)N2CCN(c3ccccc3F)CC2)[nH]n1	none (no result: AmpC no deterg)
CCc1ccccc1NC(=O)/C(=C/c1ccco1)c1ccccc1	Sm TGR block 35.5µM
O=S1OC(c2ccccc2)c2cc(Cl)ccc21 (stereo not given)	none
O=C(COc1ccc(S(=O)(=O)N2CCOCC2)cc1)N1CCOCC1	none
COC(=O)CN1C(=O)c2cccc3cccc1c23	none
CC(C)NC(=O)c1ccc(CN2CCc3ccccc3C2)cc1	none
N#CC1=C(N)Oc2cc(N)ccc2C1c1ccc(Cl)cc1 (stereo not given)	AmpC no deterg 11.2µM
Cc1cc2[nH]c(=O)c(=O)[nH]c2cc1S(=O)(=O)Nc1cccc(Cl)c1	none
CCc1ccc(NC(=O)Cn2c(=O)n(Cc3nc(C)no3)c(=O)c3cc4c(cc32)OCO4)cc1	none (no result: AmpC no deterg)
CC1Cc2nc(SCC(=O)N3CCCC3)n(C)c(=O)c2S1 (stereo not given)	AmpC detergent inconclusive
CC1(C)Cc2nc3sc4c(SCC(=O)NCc5ccco5)ncnc4c3cc2CO1	AmpC detergent inconclusive, Sm TGR block 12.6µM
CN(C)C(=O)c1c(C(F)(F)F)nn(C)c1Cl	AmpC detergent inconclusive
COc1ccc(N2C(=O)/C(=C/N(C)C)NC2=S)cc1	none
N#Cc1c(-c2cccnc2)cc(-c2ccccc2)nc1N	none
Cc1c(O)nc(SCC(=O)Nc2ccc(Cl)cc2Cl)n(-c2ccc(F)cc2)c1=O	none (no result: AmpC no deterg)
COCCN1C(=O)C(CC(=O)Nc2ccccc2)SC1=Nc1ccc(OC)cc1 (stereo not given)	AmpC detergent inconclusive
O=C(Nc1cccc(Cl)c1)Nc1ccnc(-c2cccnc2)n1	none (no result: Sm TGR block)
N#Cc1c(N)sc(=S)c2c1CCCCC2	Sm TGR block 7.94µM
CCn1c(SCC(=O)NCc2ccccc2)nc2c(c1=O)SC(C)C2 (stereo not given)	AmpC no deterg 1.58µM
CCCCN(Cc1ccco1)S(=O)(=O)c1ccc(-c2ccc(=O)[nH]n2)s1	Sm TGR block 25µM
CCOc1ccc(N(Cc2ccc(C(=O)O)cc2)S(=O)(=O)c2ccc(C)cc2)cc1	none
CON1C(=O)C(=O)N(OC)C(C)(C)C1C (stereo not given)	none
COc1ccccc1-c1nc(S(=O)(=O)c2ccc(Cl)cc2)c(N(C)C)o1	Sm TGR block inconclusive
CCCCOc1ccc(C(=O)CCN2CCCCC2)cc1	Sm TGR block 0.32µM
COc1cccc(CC(=O)OC(C)C(=O)Nc2ccc(Cl)cn2)c1 (stereo not given)	none
Cc1ccc(OC(=O)c2ccc(Cl)c([N+](=O)[O-])c2)cn1	Sm TGR block 50µM
O=C1C[C@H]2[C@H](CO)[C@@H](OC(=O)c3ccc(-c4ccccc4)cc3)C[C@H]2O1	Sm TGR block inconclusive
O=C(c1ccco1)N1N=C(c2cccs2)CC1c1ccco1 (stereo not given)	none
Cc1cccc(C)c1Nc1nnc(SCC(=O)c2ccc3c(c2)NC(=O)CO3)s1	AmpC no deterg 25µM
CN(C)C(CNc1ccc(S(C)(=O)=O)cc1[N+](=O)[O-])Cc1ccccc1 (stereo not given)	none
CCOC(=O)CC1Sc2ccccc2NC1=O (stereo not given)	AmpC detergent inconclusive
CCCCN(C(=O)CC1CCCC1)c1c(N)n(CC(C)C)c(=O)[nH]c1=O	AmpC detergent inconclusive
COc1ccccc1N(CC(=O)Nc1ccc2c(c1)OCO2)S(=O)(=O)c1ccc(C)cc1	none (no result: AmpC no deterg)
CCCCC1(CO)C(=O)N(c2ccccc2)N(c2ccccc2)C1=O	none
COc1ccc(N(CC(=O)NC2CCCCC2C)S(=O)(=O)c2c(C)nn(C)c2C)cc1 (stereo not given)	AmpC detergent inconclusive
COc1ccc(-c2nc3n(n2)C(=O)CC(c2ccco2)S3)cc1 (stereo not given)	Sm TGR block 18µM
Cn1cnc([N+](=O)[O-])c1Nc1ccc(O)cc1	Sm TGR block 25.1µM
O=C1C=CC(=O)N1N(c1ccccc1)c1ccccc1	AmpC detergent inconclusive, Sm TGR block 2.5µM
O=C(/C=C/c1ccco1)N(Cc1cccc(Br)c1)C1CCS(=O)(=O)C1 (stereo not given)	Sm TGR block 3.16µM
c1ccc2c(c1)Nc1cc3ccccc3cc1S2	none
